# Assay results published in the supplement of paper PMC6555819.
# Columns and labels:
# Test in all cases: PBM binding z-score (relative to random genomic background probes); higher = stronger binding; sequences stand for … in GC…GCGATTGACAGCGTAGAATGAAGG
# [1] = tested on: FXR:RXRa (NR concentration 270 nM, RXRa partner concentration 90 nM)
# In short: (§1)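 Ligand-free nuclear receptor dimers were applied to custom Agilent 4×180K protein-binding microarrays whose double-stranded probes carried direct-repeat seeds, single-nucleotide variants, half-site ablations and random human genomic background sequences in 34-nt variable regions. Incubation lasted 1 h. Binding z-scores were computed against the random background probes from regression-normalized fluorescence.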
# [2] = tested on: LXRa:RXRa (NR concentration 270 nM, RXRa partner concentration 90 nM)
# In short: as §1
# [3] = tested on: LXRa homodimer (NR concentration 270 nM)
# In short: as §1
# [4] = tested on: LXRb:RXRa (NR concentration 270 nM, RXRa partner concentration 90 nM)
# In short: as §1
# [5] = tested on: LXRb homodimer (NR concentration 270 nM)
# In short: as §1
# [6] = tested on: PPARa:RXRa (NR concentration 270 nM, RXRa partner concentration 90 nM)
# In short: as §1
# [7] = tested on: PPARg:RXRa (NR concentration 180 nM, RXRa partner concentration 90 nM)
# In short: as §1
# [8] = tested on: PPARg:RXRa 270nM:90nM, anti-RXR (NR concentration 270 nM, RXRa partner concentration 90 nM)
# In short: as §1
# [9] = tested on: PPARg:RXRa 30nM:10nM, anti-RXR (NR concentration 30 nM, RXRa partner concentration 10 nM)
# In short: as §1
# [10] = tested on: PPARg:RXRa 90nM:30nM, anti-RXR (NR concentration 90 nM, RXRa partner concentration 30 nM)
# In short: as §1
Sequence,PBM binding z-score [1],PBM binding z-score [2],PBM binding z-score [3],PBM binding z-score [4],PBM binding z-score [5],PBM binding z-score [6],PBM binding z-score [7],PBM binding z-score [8],PBM binding z-score [9],PBM binding z-score [10]
CCATACGGGTCACTCCAGGTTATAGCATCGGAGT,4.55,7.37,1.79,5.15,0.265,4.18,3.46,3.28,1.27,2.68
CACCCTAGGTCAGGGCCAGTATAGGAGGAACGTT,1.9,2.6,0.74,1.2,-0.00593,2.24,1.36,1.08,-0.0218,0.354
CAAACTAGGTAACCGGAAGGTCAAAGTCCGCATG,4.07,3.94,3.88,3.43,0.672,4.48,4.83,4.98,2.22,4.2
TCGTATAGGTAAAGGTGAAAGTCGAACGATATGA,1.05,1.45,0.11,1.11,-0.167,2.87,2.34,3.99,3.45,3.86
ATACCAAGGTGATCGTGAGGTCGTTGATACTAAC,1.86,1.35,0.615,1.5,0.284,1.67,0.613,0.439,0.0505,0.47
CGAACTAGCTCATCCAGGACAGTGAATACATTGA,-0.123,-0.399,0.0441,-0.293,-0.166,-0.4,0.522,-0.572,0.105,0.154
TCTATTAGTTGAAGGGCAACCAACGAGTCCGTTT,0.452,0.763,0.54,0.694,0.122,0.554,-0.00575,1.94,3.75,2.69
CCTAGCAGGCCAATCTGGGACACTCAAGGCTTGA,0.127,-0.43,-0.779,-1.13,-0.814,-0.0365,0.255,-0.496,-0.884,-0.673
ATCTCGAGGTAAAAGTTCAGTGAATCCCGAGGAT,1.26,1.85,0.551,1.28,0.304,3.44,5.01,5.51,4.17,5.67
ACTTTCGGGTCAACGAGGTTATAGCACGCGTATA,6.38,5.02,0.999,4.56,1.45,5.52,4.94,5.18,2.34,4.34
CCTTACGGGTCACTCCAGGTTTTAGCATCGGAGT,4.87,5.1,0.102,2.85,-0.172,4.69,3.06,3.81,0.53,2.55
TCTTATAGATCAGCAGGTTAAGAAAGCTGGCCAA,0.0686,0.24,-0.273,0.335,-0.379,0.481,-0.154,1.43,2.63,2.09
GATACAGGGTCAAGGCCAGAGGACGCGTATTGAT,6.78,4.13,-0.101,3.54,-0.0333,5.49,6.03,5.55,2.01,4.12
CCTACTGGGCCAAGGGTCATTGATTCCAATGCTC,2.79,2.59,0.211,2.63,-0.578,5.27,10.2,9.04,8.43,10.2
CCTACTGGGCCAAAGGTCATTGATTCCAATGCTC,4.82,5.3,4.17,4.72,0.913,6.33,12,10.5,10.7,11.4
TTACCAAGGTGAGCTTAGGTCGTTGATCCAACTC,0.558,0.409,-0.684,0.122,-1.23,1.05,-0.0698,0.725,-0.0893,0.244
TCAGATAGGTAATACAGGTGAAAGTCGGCATCTA,0.862,1.41,0.032,0.889,0.0501,1.72,0.936,2.37,4.15,3.25
TCTTGTAGTTCAGCAGGTTAAGAAAGCTGGCCAA,0.786,1.15,0.28,0.805,0.146,1.5,-0.802,1.61,2.42,1.86
AGTCAAAGTTCATGTAGGTAACGTAAGATATGCT,6.48,5.94,4.83,3.65,1.37,4.9,6.75,6.37,3.09,5.61
CCTAGCAGGCCAGGGTCACTAAAGCATTTCGCTT,1.78,1.59,-0.472,1.78,-1.37,3.06,0.442,1.2,-0.365,0.422
ATCGGAAGGTCGTGAGGTGAGTATACAGAAAGGC,2.73,1.85,0.212,1.69,0.0341,3.13,1.68,1.63,0.466,0.932
TCTTGTTGGTCAAAGGTCACACACTCGAAATGCG,5.68,5.8,4.46,5.63,2.85,6.46,10.7,9.31,9.15,10

Sequence,PBM binding z-score [1],PBM binding z-score [2],PBM binding z-score [3],PBM binding z-score [4],PBM binding z-score [5],PBM binding z-score [6],PBM binding z-score [7],PBM binding z-score [8],PBM binding z-score [9],PBM binding z-score [10]
TAGCCAAGGTCATTGGGCCAGTATAGTACGCATC,7.45,5.57,1.49,4.67,0.952,5.95,6,5.57,2.47,3.59
CTACCAAGGTGAACAAGGTCGTGGATTACTATTC,1.7,1.56,-0.154,1.73,-0.448,2.96,1.5,1.61,0.053,0.918
GCTTTTAGTTGAAAGGGCAACCGAATGATTCTCG,0.288,0.561,-0.0833,0.53,0.106,2.2,2.24,4.03,1.85,3.97
AGAACGAGGGCAATGACTTGATAGCACGGGTGGC,0.827,0.481,-0.243,-0.0938,-0.458,1.43,1.71,0.813,0.00433,0.55
TGAATGAGGTTAAAGATCAGGGGACGTGGCGTCG,3.07,2.68,-0.153,1.66,1.09,4.35,5.2,6.37,5.28,6.61
TCTAGTTGGTCACGAAGGTCACACACGACGGGTA,2.82,3.04,1.75,3.17,0.769,3.71,3.45,4.6,3.66,4.25
GCTTACGGGGCAAAGGTTATAGCATGAATAGAAT,2.32,2.71,0.016,3.48,0.208,5.38,8.91,8.3,7.37,9.06
TCTATTAGTAGAAGGGCAACCGACGAGTCCGTTT,0.288,0.212,0.0189,0.17,-0.103,0.688,0.23,1.93,3.29,2.44
AATACAGGGTCATCGTTGGCCAGAGTACGCACAG,7.42,6.21,2.13,4.57,1.5,5.96,6.68,5.97,2.51,4.75
GCGACTGGGCCAAAGCAGGTTACCATAAGGTTGG,-0.0779,-0.533,-0.738,-0.554,-1.58,0.468,0.648,0.456,-0.481,0.0774
TATACAGGGTCAAAGGCCAGAGTACGAATGTCGA,7.35,6.25,2.5,4.96,1.86,6.57,8.48,7.61,5.77,7.93
ACTATTAGTTGAGACGCGGGCAACCGATAGGTTG,-0.0666,-0.0998,-0.325,-0.488,0.193,-0.624,0.371,-0.414,-0.25,-0.167
ATCTCTAGGTAATACTCAGTTCAGTGAAGAACGC,0.748,1.03,1.19,0.468,1.55,0.541,0.424,0.567,0.572,0.52
ATCTATAGGTAAAGATAGTTCAGTGAATGCAAAT,0.466,5.29,0.591,1.55,0.423,0.82,1.09,0.484,0.425,0.604
TAGCCTAGGTCATATCGGGCCAGTATACGCTATA,4.12,3.82,0.583,2.59,0.744,3.14,1.53,1.61,0.227,0.981
ATAAGTAGGTTATCGGGTCATTCAGTTTGCGCAT,3.42,3.08,1.77,3.11,1.39,5.07,7.54,6.6,3.83,6.09
TAGCCTAGGTCATGGGCCAGTATTCCACGCGAAC,4.39,3.5,0.0514,2.3,-0.499,4.12,3.67,3.49,1.17,2.47
CGTCCAAGGTCAGAGATGTCAGTGAATGCCGAGT,4.67,2.73,0.142,1.82,-0.161,3.59,2.24,2.19,0.132,1.04
CGTCCAAGTTCAAGGTAACGTAACAGAAAGCAGC,2.88,2.37,0.562,1.53,0.319,2.68,1.17,1.4,0.382,1.04
CCTAGTAGGCCAATCTGGGTCACTCAAGGCTTGA,0.701,1.69,-0.399,1.2,-0.38,3.58,3.41,3.08,0.257,2.26
CATACAGGGTCAGCTAGGCCAGACTAGGGACGGC,4.02,2.77,-0.135,1.97,0.282,4.06,3.31,2.8,0.502,1.8
CGTCCAAGGTCATAGGAGGGCAGTGAAGACAGAT,7.39,6.11,1.55,4.12,0.284,5.68,5.29,5.19,1.85,3.99
